From PubChem BioAssay
Only some compounds are listed: those with a hit (about 17% of all), similar ones and a draw of the others.
HT1080-NT tox: kills 2HG-producing HT-1080-NT fibrosarcoma cells. HT-1080-NT fibrosarcoma viability, CellTiter-Glo ATP luminescence, 48 h. actives 1.6% (n = 360,000). Potency, µM (highest dose often 46.1 µM), without a hit: at the top dose activity, negative = less viability, actives largely listed as cytotoxic. AID 686970;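 also: NT is the 2HG producing partner of a matched IDH1 knockdown line; 0% = DMSO-treated cells and -100% = media-only wells without cells; nearly all actives have a fitted effect of over 55% in size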
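HT-1080-NT fibrosarcoma cells (2HG-overproducing), 750 cells/well in RPMI with 5% FBS, dosed after 2 h and incubated 48 h at 37C. CellTiter-Glo luminescence normalized to DMSO and no-cell wells; concentration-response curves fitted and classed.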
DT40 TDP1 no CPT: qHTS for Inhibitors of human tyrosyl-DNA phosphodiesterase 1 (TDP1): qHTS in cells in absence of CPT; actives 15% (n = 420,000); Potency, µM (top dose mostly 46.2 µM), inactives show at the highest dose activity change, negative = growth inhibition, actives largely listed as inhibitors; DT40 Tdp1-/- hTDP1 cells, no CPT, ATP luminescence, 48 h; also: % is scaled to controls: 0 for no effect and ±100 for the full control effect; nearly all actives have a fitted effect of over 55% in size
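Compound effects on proliferation are scored in DT40 Tdp1-/-;hTDP1 cells in the absence of CPT. ATP levels (CellTiter-Glo luminescence) are recorded after a ≥48 hr, 37 °C incubation.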
TGFb SMAD3 inh: blocks TGF-b signaling; Potency, µM (top dose mostly 46.1 µM), for the others: at the top dose activity, negative = inhibition, most hits filed as inhibitors; actives 1.2% (n = 410,000); AID 588855; HepG2 CAGA-GFP TGF-b/SMAD3 reporter, GFP fluorescence, 18 h; TGF-beta stimulated, 500 pg/mL final; also: % is scaled to controls: 0 for no effect and ±100 for the full control effect; nearly all actives have a fitted effect of over 65% in size
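Inhibition was scored as loss of TGF-beta-induced (500 pg/mL final, 18 hours, 37 degrees C) GFP in HEPG2 cells carrying a CAGA-GFP reporter, in DMEM with 1% FBS. Well GFP was summed per cell; Activity was normalised to unstimulated and stimulated DMSO wells, then concentration-response fitting.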
DT40 TDP1 CPT: DT40-hTDP1 cell growth loss with CPT; chicken DT40 Tdp1-/-;hTDP1 cells + 20 nM CPT, ATP luminescence, 48 h; Potency, µM (highest dose often 46.2 µM), inactives show at the highest dose activity change, negative = growth inhibition, usual class: inhibitors; actives 12% (n = 420,000); also: % is scaled to controls: 0 for no effect and ±100 for the full control effect; nearly all actives have a fitted effect of over 55% in size
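Chicken DT40 Tdp1-/- cells complemented with human TDP1, 400 cells/well, exposed to compounds plus 20 nM camptothecin for at least 48 h at 37 C; viability read as ATP content by CellTiter-Glo luminescence.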
HepG2 tox: HepG2 cytotoxicity, counter-screen for TGF-b inhibitors | AID 588856 | actives 0.76% (n = 410,000) | HepG2 CAGA-GFP viability, ATP luminescence, 18 h | Potency, µM (titrated, usually from 46.1 µM), inactives show top-dose activity change, negative = cytotoxicity, hits mostly cytotoxic
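CellTiter-Glo luminescence gave cytotoxicity after 18 hours at 37 degrees C. The cells were HepG2 CAGA-GFP in 1% FBS DMEM, stimulated with 500 pg/mL TGF-beta after compound addition. %Activity was normalised to no-cell wells (complete cell-killing) and DMSO (no toxicity), and curves were fitted and classified.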
HT1080 IDH1KD tx: HT-1080 IDH1 knockdown cell toxicity (counter line) | HT-1080 IDH1 knockdown viability, ATP luminescence, 48 h | Potency, µM (series often up to 46.1 µM), without a hit: top-dose activity, negative = toxicity, hits mostly cytotoxic | actives 2% (n = 360,000);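 also: 0% = DMSO wells and -100% = cell-free medium wells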
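Assay cells: HT-1080 with IDH1 knockdown, 750 per well, RPMI/5% FBS. Exposure: 48 h at 37 °C following 2 h pre-incubation. Read: CellTiter-Glo luminescence; fitted concentration-response, curve class assigned.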
Active calls of the source: *; ? = inconclusive; / = no result shown; ! = a repeat was not active; [ ] = dose if it differs, or a comment. Calls follow the shape of the dose curve; as a rule, active = well fitted curve in the direction sought with a large enough effect; inconclusive = small, poorly fitted or top-dose-only effect, or another doubt; inactive = no such curve, though single readings can be large; an effect the other way counts as inactive or inconclusive. Potency is read from the fitted curve at half-maximal effect.

SMILES	HT1080-NT tox	DT40 TDP1 no CPT	TGFb SMAD3 inh	DT40 TDP1 CPT	HepG2 tox	HT1080 IDH1KD tx
Cc1ccc(C(=O)N[C@@H](C)CN2C3=NC[C@H](Cc4ccccc4)N3C[C@H]2Cc2ccc(O)cc2)cc1Br	?	16.4µM*	12.6µM*	14.6µM*	11.2µM*	?
Nc1c2c(nc3sc4c(c13)CCCC4)CCCCC2	-11.3%	18.4µM*	5.1%	?	-19.9%	-19.0%
Cc1ccc(NC(=O)c2cc(S(=O)(=O)N3CCOCC3)c(Cl)cc2Cl)cc1	/	18.4µM*	?	?	-28.8%	/
Cc1ccc2c(c1)C1C[N+](C)(CC(=O)Nc3ccccc3Cl)CCC1N2C(=O)c1ccccc1Cl (configuration not stated)	2.6%	-5.1%	32.4%	-7.5%	73.0%	10.3%
CC(C)CCOP(=O)(c1ccc(N(C)C)cc1)C(O)c1ccc(C(C)C)cc1 (configuration not stated)	-27.4%	20.6µM*	?	?	-112.9%	-10.6%
O=C(c1cc(-c2ccc(Cl)cc2)n(-c2ccc(Cl)cc2Cl)n1)N1CCOCC1	-3.1%	?	?	?	-25.3%	-5.4%
O=C(Nc1ccc(Cl)c(Cl)c1)c1ccco1	-5.0%	-25.0%	-21.7%	5.5%	-0.6%	-21.5%
COc1ccc(C(=O)C2CCCN(Cc3cccc(C)n3)C2)c(OC)c1 (configuration not stated)	3.0%	20.6µM*	-7.9%	?	-13.9%	-20.4%
CCCCNC(=O)Cn1c(=O)oc2cc(S(=O)(=O)N3CC(C)CC(C)C3)ccc21 (configuration not stated)	0.0%	?	-19.7%	11.6µM*	-41.0%	-3.4%
CCOC(=O)c1ccc(NC(=O)c2cccn(Cc3ccc(C)cc3)c2=O)cc1	/	-26.4%	?	?	-2.0%	/
CC(C)N(C(=O)CCl)c1ccccc1	3.66µM*	8.2µM*	11.4%	6.51µM*	-12.1%	?
O=C(N=Nc1c(O)[nH]c(=O)[nH]c1=O)C1COc2cc3ccccc3cc2O1 (configuration not stated)	-4.2%	?	9.7%	18.4µM*	-1.8%	0.0%
C[C@H](CO)N1C[C@H](C)[C@H](CN(C)S(=O)(=O)c2ccc(Cl)cc2)OCc2ccccc2-c2c(n(C)c3ccccc23)C1=O	?	9.2µM*	?	25.9µM*	-18.9%	?
Cc1cccc(-n2c(=S)[nH]c3ccccc3c2=O)n1	16.9%	-4.8%	-7.5%	6.4%	3.4%	11.7%
O=c1c2ccccc2nc(-c2ccc([N+](=O)[O-])cc2)n1-c1ccccc1	3.2%	-4.2%	8.9%	-26.3%	6.2%	4.7%
CC(C)CN(CC(C)C)C(=O)C1C2c3ccccc3C(c3ccccc32)C1C(=O)O (configuration not stated)	6.3%	?	-21.9%	-16.1%	-19.9%	3.4%
COc1ccccc1CNC(=O)Cn1c(=O)oc2cc(S(=O)(=O)N3CCC(C)CC3)ccc21	/	2.91µM*	?	5.17µM*	-32.9%	/
CCN(CC)c1ccc(/C=N/c2sc3c(c2C#N)C2CCN3CC2)c(O)c1	?	23.1µM*	122.0%	18.4µM*	2.1%	?
c1ccc(Nc2ccc(Nc3ccccc3)cc2)cc1	-25.5%	6.51µM*	0.9%	?	-14.7%	-14.4%
Nc1ccccc1C(=O)OCc1ccc([N+](=O)[O-])cc1	2.3%	-3.6%	4.1%	-0.7%	0.2%	-24.2%
Nc1ccc(C2(c3ccc(N)cc3)c3ccccc3-c3ccccc32)cc1	?	14.8%	?	25.9%	-0.6%	16.4µM*
CSCCC(c1nnnn1-c1c(C)cccc1C)N1CCC(n2c(=O)[nH]c3ccccc32)CC1 (configuration not stated)	-2.4%	18.4µM*	-17.7%	25.9µM*	-13.3%	-3.7%
Cc1cccc(N(C)C(=S)Oc2ccc3c(c2)CCC3)c1	/	?	/	10.9%	/	/
Cc1ccc(-n2c(/C=C/c3ccccn3)nc3ccccc3c2=O)cc1	0.5%	?	6.8%	?	3.2%	9.0%
Cc1ccc(N=CN(C)C=Nc2ccc(C)cc2C)c(C)c1	/	4.0%	/	6.2%	/	/
SMILES	HT1080-NT tox	DT40 TDP1 no CPT	TGFb SMAD3 inh	DT40 TDP1 CPT	HepG2 tox	HT1080 IDH1KD tx
COc1ccc(C(=O)CN2CCOCC2)cc1	/	-4.6%	?	-21.2%	-42.3%	/
O=C(NCCc1ccccc1)[C@@H]1CC=C[C@@H]2CCN(Cc3ccc(Cl)c(Cl)c3)C(=O)[C@@H]21	-21.9%	10.3µM*	?	3.98µM*	-18.3%	-28.9%
CC(C)(C)n1nnnc1C(CCc1ccccc1)N1CCC(n2c(=O)[nH]c3ccccc32)CC1 (configuration not stated)	?	13µM*	?	13µM*	-0.3%	?
COc1ccccc1OC(=O)Oc1ccccc1OC	5.6%	?	-29.1%	-8.5%	-23.1%	12.5%
COc1ccc(-c2c(C)c3cc(OC(=O)N4CCOCC4)ccc3oc2=O)cc1	/	?	-4.3%	-4.9%	-25.6%	/
O=S1(=O)CC2(N3CCOCC3)CCCCC21 (configuration not stated)	18.7%	-14.4%	-3.6%	-20.2%	2.9%	-0.9%
Cc1ccc(CN2Cc3ccc(Br)cc3-n3nncc3C2)cc1	13.3%	?	?	?	-13.4%	-11.1%
N#Cc1c(Br)n(C2OC(CO)C(O)C2O)c2ncnc(N)c12 (configuration not stated)	7.31µM*	1.16µM*	?	1.46µM*	-13.0%	3.26µM*
Cc1ccc(S(=O)(=O)c2nc(-c3ccccc3Cl)oc2N(C)C2CCN(C)CC2)cc1	?	?	?	?	11.2µM*	?
COc1ccc(P2(=O)Nc3ccccc3N2)cc1	-10.9%	?	-24.2%	14.6µM*	-5.9%	-19.8%
Cc1ccc(S(=O)(=O)N(C)C[C@@H]2Oc3ncc(Br)cc3C(=O)N([C@H](C)CO)C[C@@H]2C)cc1	-3.9%	?	-14.6%	?	16.8%	-7.8%
[Hg+][c]1ccccc1	/	0.1µM*	0.316µM*	0.0891µM*	0.562µM*	/
COc1ccc(-c2oc3cc(OC)ccc3c(=O)c2O)cc1	/	11.9µM*	/	11.9µM*	/	/
